Measured values from PubChem BioAssay AID1631 (National Center for Advancing Translational Sciences (NCATS), 2009).
About 890 (0.34%) of roughly 260,000 compounds were called active. Roughly 1% stayed inconclusive and do not appear here. Calls come from the whole dose curve; as a rule, active = well fitted activation curve with a large enough effect; inconclusive = small, poorly fitted or top-dose-only effect; inactive = no such curve, though single readings can be large or run the other way. The sample as a whole holds a higher share of actives than the screen did.

target: Pyruvate kinase PKM (Homo sapiens) (UniProt P14618); test: qHTS Assay for Activators of Human Muscle isoform 2 Pyruvate Kinase; conditions: purified PKM2, Kinase-Glo ATP luminescence; Potency: activation; series mostly up to 57.5 µM; note: nearly all actives have a fitted effect of over 55% in size
From the text: NIH Chemical Genomics Center [NCGC] Matthew G. Vander Heiden, M.D., Ph.D. [Harvard Medical School, 77 Avenue Louis Pasteur, Boston, MA 02115] MLPCN Grant: 1 R03 MH085679-01 NCGC Assay Overview: Human pyruvate kinase muscle 2 (hPK-M2) enzyme was supplied as a highly purified (>95% pure) preparation from Harvard Medical School and assayed for its ability to generate ATP from ADP using phosphoenolpyruvate (PEP) as a substrate. ATP generation was detected in a coupled reaction by luciferase-mediated luminescence, an ATP-dependent process. […] The enzyme was assayed at an intermediate level of activity to screen for both inhibitors and activators.
NCGC Assay Protocol Summary: Three uL of substrate mix (at r.t.) in assay buffer (50 mM Imidazole pH7.2, 50 mM KCl, 7 mM MgCl2, 0.01% Tween 20, 0.05% BSA) was dispensed into white solid bottom 1,536 well microtiter plates so that the final concentrations of substrates in the assay were 0.1 mM ADP and 0.5 mM PEP. 23 nL of compound were delivered by a pin tool and 1 uL of enzyme mix in assay buffer (4 degree Celsius) was added. Plates were incubated at room temperature for 1 hour. Two uL of detection mix (Kinase-Glo, Promega; at 4 degree Celsius protected from light) was added and luminescence read by a ViewLux (Perkin Elmer) at 5 second exposure/plate. Data were normalized to the uninhibited and AC100 inhibition (no enzyme). To monitor activation, the first column contained a titration of the activator, NCGC00031955-01 (16-point 1:2 dilutions in duplicate starting at 57 uM) and the first 16 rows of column 4 contained 57 uM of NCGC00031955-01.
% is set by controls: 0 for no effect and ±100 for the full control effect; potency is the fitted concentration of half-maximal effect.

Sequence of Pyruvate kinase PKM (Homo sapiens) (P14618 whole entry, looked up, canonical isoform): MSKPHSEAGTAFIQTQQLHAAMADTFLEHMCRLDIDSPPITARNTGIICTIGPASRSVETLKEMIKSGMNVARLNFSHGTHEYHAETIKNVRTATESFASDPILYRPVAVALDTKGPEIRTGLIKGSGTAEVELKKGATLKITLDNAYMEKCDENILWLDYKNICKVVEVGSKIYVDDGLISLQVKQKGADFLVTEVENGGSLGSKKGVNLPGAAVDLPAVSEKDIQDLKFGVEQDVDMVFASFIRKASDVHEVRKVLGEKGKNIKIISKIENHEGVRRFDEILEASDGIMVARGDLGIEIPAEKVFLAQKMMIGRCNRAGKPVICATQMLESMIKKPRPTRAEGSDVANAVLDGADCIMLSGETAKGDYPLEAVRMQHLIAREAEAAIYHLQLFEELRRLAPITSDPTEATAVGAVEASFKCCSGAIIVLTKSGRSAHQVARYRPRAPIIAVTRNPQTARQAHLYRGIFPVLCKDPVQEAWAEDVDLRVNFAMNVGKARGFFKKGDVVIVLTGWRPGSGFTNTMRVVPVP

Potency, active:
Cc1cc(NC(=O)CSc2nnc(-c3ccc(Cl)s3)o2)no1 2.51 µM, C=CCn1c(SCc2csc(C)n2)nc2scc(-c3ccc(C)o3)c2c1=O 10 µM, COc1ccc(C2CC(c3ccc([N+](=O)[O-])cc3)=NN2C(C)=O)cc1 (centres undefined) 12.6 µM, Cc1nc(SCC(=O)N2CC(=O)Nc3ccccc32)c2c(C)c(C)sc2n1 12.6 µM, Cc1ccc(S(=O)(=O)c2c(N)n(C)c3nc4ccccc4nc23)cc1 12.6 µM, O=C(NCc1ccccn1)c1c(O)c2c([nH]c1=O)CCCC2 3.16 µM, CC(=O)c1cc(C#N)c(SCC(=O)Nc2nccs2)nc1C 1 µM, O=C(NCc1ccco1)c1cccn2c(=O)c3c4c(sc3nc12)CCCC4 25.1 µM, Cc1ccc2nc(C)cc(N/N=C/c3ccc(F)cc3)c2c1 15.8 µM

Potency, inactive:
COC(=O)c1[nH]c2cccc(C)c2c1NC(=O)CN1CCCc2ccccc21, O=C(CC1C(=O)NCCN1C(=O)c1ccc([N+](=O)[O-])cc1)Nc1cccc(Cl)c1 (centres undefined), CCOC(=O)C1(CCOc2ccccc2)CCN(Cc2ccc(C#CCCO)cc2)CC1, CC(C)c1ccc(S(=O)(=O)N2CCN(C(=O)c3ccc(N4CCCC4)c([N+](=O)[O-])c3)CC2)cc1, O=C(N/N=C\c1cc2c(cc1Cl)OCO2)c1ccc(Br)s1, NS(=O)(=O)c1cccc(NC(=O)CN2CCCc3ccccc32)c1, COc1ccccc1CN(C)C(=O)c1cc2ccccc2o1, Cc1ccc(-n2ncc3c2CC(C)(C)CC3NC(=O)Cc2c(C)noc2C)cc1 (centres undefined), Cc1c(C=O)c2ccccc2n1CCOc1ccccc1, Cc1cc(C(F)(F)F)nc(SCC(=O)Nc2nccs2)n1, Cc1cc(C)cc(OCc2nnc(SCC(=O)Nc3ccccc3)o2)c1, O=C(Nc1nnc(S(=O)(=O)N2CCCCCC2)s1)c1cccc(Br)c1, O=C(NC(=S)Nc1ccc(Cl)cc1Cl)C1CC1, CC(=O)c1ccc(N2CCN(C(=O)c3ccc4nc[nH]c4c3)CC2)cc1, CCn1cc(CN2CCC(C(=O)Nc3cccc(-c4cccc(Cl)c4)c3)CC2)c(C)n1, CN(CC1CCCO1)S(=O)(=O)c1ccc(C(=O)Nc2ccc([N+](=O)[O-])cc2)cc1 (centres undefined), COc1ccccc1-c1nnc(SCC(=O)Nc2ccccc2)o1, O=C(Nc1ncc([N+](=O)[O-])s1)C1COc2ccccc2O1 (centres undefined), CCCOc1ccc(/C=N/NC(=O)C2CC2)c(OCCC)c1, COc1cccc(Nc2nnc(SCC(=O)N3CC(=O)Nc4ccccc43)s2)c1, CCCn1c(CCNc2nc(-c3ccc(OC)cc3)cs2)nc2ccccc21, Cc1ccccc1C(=O)N1CCN(c2ccc(NC(=O)c3cccs3)cc2)CC1, COc1ccccc1N1CCN(C(=O)CCS(=O)(=O)c2ccc3c(c2)NC(=O)C(C)S3)CC1 (centres undefined), CCOc1cc(-c2cc(-c3ccc(NC(C)=O)cc3)nc(N)c2C#N)ccc1O, Cc1cc(C)c(SCCc2ccncc2)c(C)c1, CCCn1c(C2CCCN2c2nc(-c3ccc(OC)cc3)cs2)nc2ccccc21 (centres undefined), CCOc1cc(/C=C(\C#N)c2nc(-c3cccs3)c(NC(C)=O)s2)ccc1O, CC(C)C(C)NC(=O)COc1nc2ccccc2nc1N(C)C1CCCCC1 (centres undefined), C/C=C(/C)C(=O)Nc1cccc(C2=NOC3(C2)C[C@@H](C(N)=O)N(C(=O)C2(C)CC2)C3)c1 (some centres undefined), COc1ccc(NS(=O)(=O)c2ccc(N3CCN(CCO)CC3)c([N+](=O)[O-])c2)cc1, CC(=O)Nc1cccc(Nc2nc(-c3cccs3)nc3ccccc23)c1, COc1cccc(CC(=O)Nc2nc(-c3ccc(OC)c(OC)c3)cs2)c1, O=C(/C=C/c1ccc([N+](=O)[O-])o1)NNC(=O)c1ccc(F)cc1, Cc1cc(C)n(C(=O)c2ccc(S(=O)(=O)N3CCCC3)cc2)n1, COc1ccc(-c2oc3ncnc(NCCCO)c3c2-c2ccc(OC)cc2)cc1, COc1nnc(-c2ccc(C)c(S(=O)(=O)N(C)C)c2)c2ccccc12, COc1cc(NC(=O)C2=CC(c3ccc(C)cc3)=NS(=O)(=O)N2C)cc(OC)c1OC, O=C(Nc1cccc(-n2cnnn2)c1)c1cccnc1, O=C(Nc1cccc(F)c1)NC1CCCc2ccccc21 (centres undefined), Cc1nc(SCC(=O)N2CCc3ccccc3C2)c2c(C)c(C)sc2n1, C[N+](C)(C)CCNC(=O)c1c(O)c2c([nH]c1=O)CCCC2, COc1cccc(OCC(O)CNC(=O)c2oc3c(C)c(C)ccc3c2C)c1 (centres undefined), N#C[C@]1(S(=O)(=O)c2ccccc2)C[C@@H]2ON=C(c3cccc(Br)c3)[C@@H]2C1, COc1ccc(N2CCN(S(=O)(=O)c3ccc4c(c3)NC(=O)C(C)C(=O)N4)CC2)cc1 (centres undefined), CC(C)NS(=O)(=O)c1ccc(OCC(=O)NC2CCCCCC2)cc1, COc1ccc(N2CCN(S(=O)(=O)CCNC(=O)C34CC5CC(CC(C5)C3)C4)CC2)cc1, Oc1ccc(C2Nc3cccc4cccc(c34)N2)cc1, COc1ccc(C(=O)CC(=O)c2ccc(C)cc2)c(O)c1, Fc1ccc(/C=N/Nc2nc(-c3cccnc3)nc3ccccc23)cc1, Cc1ccc(C)c(S(=O)(=O)Nc2cc(C)on2)c1, CC(=O)c1cc(C#N)c(SCC(=O)C(C)(C)C)nc1C, CC(C)c1ccc(NC(=O)C2CCCN(S(=O)(=O)c3cccnc3)C2)cc1 (centres undefined)

activation, inactive:
COc1ccc(CNS(=O)(=O)c2cc(-c3cc(C)no3)ccc2C(C)C)cc1 2.22% [at 0.46 µM, 0% is enzyme alone, no compound], CCOc1ccccc1NC(=S)N1CCN(c2cccc(C)c2C)CC1 -8.49% [at 11.5 µM, 0% is enzyme alone, no compound], COc1ccc(-n2cc(-c3ccccc3)c3c(=S)nc[nH]c32)cc1 -7.56% [at 0.46 µM, 0% is enzyme alone, no compound]
